The results in this text go back to PubChem BioAssay.

Several values for one entry are separate records, joined by “and”; a condition that tells them apart may be missing. Equal entries are not always repeated. Values without a mark were called inactive.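 The calls were made as follows: active = z-score of at least 1.8 in each of two replicates, scored against plate mean and spread of sample wells; inactive = the rest.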

This experiment in a line: galactose survival enhancers in mitochondrial complex I cybrids – cell-based, galactose medium, ATP luminescence, primary screen (AID 1645843).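 Also: positive z means more ATP and so rescue of galactose-driven cybrid death.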 To be noted: complex I mutant cybrid cells, 72 h, hits give high values.
As to `CS(=O)(=O)c1ccc(C2=C(c3ccccc3)C(=O)OC2)cc1`, the z-score is 0.26 and 0.525.
Then `Cc1cccc(C)c1NC(=O)C1CCCCN1C` (stereo unspecified), with 0.56.
To `COc1ccc(/C=C/C(=O)Nc2ccccc2C(=O)O)cc1OC` belongs 1.34 and 0.925 and 0.79; to `Nc1ncnc2c1ncn2[C@@H]1O[C@H](CO)[C@@H](O)[C@@H]1O`, -1.35 and 1.67.
Take `O=c1ccc2ccc(O)c(O)c2o1`: the z-score is -0.93.
`CN(C)c1nc(N(C)C)nc(N(C)C)n1`: the z-score was 0.975 and 0.76 and 0.825.
Consider `Cc1occc(=O)c1O`, for which the z-score is 0.51.
Regarding `COc1ccc(-c2cc(=O)c3c(OC)c(OC)c(OC)c(OC)c3o2)cc1OC`, the z-score is 0.845.
For `COC(=O)[C@H](c1ccccc1Cl)N1CCc2sccc2C1`, the z-score is -0.555 and -0.06.
In the case of `C[N+]1(C)CCCC(OC(=O)C(O)(c2ccccc2)c2ccccc2)C1` (stereo unspecified), the z-score is 0.49.
Then `O=[N+]([O-])c1cccc2cn[nH]c12`, with 0.295 and 0.3 and -0.14; and `C[C@H]1COc2c(N3CCN(C)CC3)c(F)cc3c(=O)c(C(=O)O)cn1c23`, with -0.45; and `CC1=C(/C=C/C(C)=C/C=C/C(C)=C\C(=O)O)C(C)(C)CCC1`, with 1.53 and -0.905.
As for `CCc1ccc(CCOc2ccc(CC3SC(=O)NC3=O)cc2)nc1` (stereo unspecified), the z-score is 0.365 and 1.53.
`COc1ccc(C[C@H](N)C(=O)N[C@H]2[C@@H](O)[C@H](n3cnc4c(N(C)C)ncnc43)O[C@@H]2CO)cc1`: the z-score was -2.25.
Turning to `CC[C@H]1OC(=O)[C@H](C)[C@@H](O[C@H]2C[C@@](C)(OC)[C@@H](O)[C@H](C)O2)[C@H](C)[C@@H](O[C@@H]2O[C@H](C)C[C@H](N(C)C)[C@H]2O)[C@](C)(OC)C[C@@H](C)C(=O)[C@H](C)[C@@H](O)[C@]1(C)O`, the z-score was -0.33.
